Test results from the supplement of paper PMC10338343.
± gives the standard deviation.

Experiments:
[1] = test system: MILI (PIWIL2) piRISC loaded with piRNA #1 (26 nt); experiment: pre-steady-state target cleavage rate (min^-1); guide: piRNA #1 5'p-UGAGGUAGUAGGUUGUAUAGUAUCCA; higher = faster piRNA-guided slicing of the target; conditions: auxiliary factor: 500 nM mouse GTSF1
Outline: (§1)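 Cleave-'n-Seq reactions paired 0.1 nM transcribed, DNA-blocked target RNA library with 1 nM active affinity-purified piRISC holding one synthetic guide, plus or minus 500 nM GTSF1 partner protein, in HEPES–potassium acetate buffer at 33 °C for 0–8 or 0–960 min. After sequencing of uncleaved targets and normalisation to depth and weakly complementary targets, the pre-steady-state cleavage rate was taken from a burst-and-steady-state fit. Three trials were pooled, and k3 was capped at 0.0001 min^-1.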

[2] = test system: EfPiwi piRISC loaded with piRNA #1 (26 nt); experiment: pre-steady-state target cleavage rate (min^-1); auxiliary factor: 500 nM Ephydatia muelleri Gtsf1; guide: piRNA #1 5'p-UGAGGUAGUAGGUUGUAUAGUAUCCA; MIWI and MILI are mouse PIWI proteins and EfPiwi is from a freshwater sponge; tags in brackets are library labels; higher = faster piRNA-guided slicing of the target
Outline: as §1

Row | Sequence | pre-steady-state target cleavage rate [1] | pre-steady-state target cleavage rate [2]
1 | GGAGACCAUACUAUACAACCUACUACGUCA | 0.116 ± 0.017 | 0.0053 ± 0.0015
2 | GGAGACGAAACUAUACUACCUACUACCUCA | 0.132 ± 0.02 | 0.00498 ± 0.0023
3 | GGAGAGGUACUAUACAACCUACUACCUCA | 0.089 ± 0.0084 | 0.00824 ± 0.0048
4 | GGAGACCUAACUAUACAACAUACUACCUCA | 0.0407 ± 0.0099 | 0.00659 ± 0.0046
5 | GGAGACCUAACUAUGCAACCUACUACCUCA | 0.12 ± 0.013 | 0.00447 ± 0.0039
6 | GGAGACGAUACUAUAGAACCUACUACCUGA | 0.0908 ± 0.021 | 0.00292 ± 0.0011
7 | GGAGACCUAUGAAGUACAACCUACUACCUCA | 0.00594 ± 0.0028 | 0.00479 ± 0.0035
8 | GGAGACGAUACUAUACAACCUACAAGCUCA | 0.0171 ± 0.0086 | 0.00381 ± 0.0023
9 | GGAGACGAUACUAUUCAAGCUACUACCUCA | 0.23 ± 0.015 | 0.00454 ± 0.002
10 | GGAGACCAUUCUAUACUACCUACUACCUCA | 0.111 ± 0.013 | 0.00741 ± 0.0044
11 | GGAGACGAUACUAUACAACCUACUAGCUCA | 0.11 ± 0.019 | 0.00381 ± 0.0011
12 | GGAGUGGAUACUAAACAACCUUCUACCUCA | 0.00905 ± 0.0025 | 0.00385 ± 0.0026
13 | GGAGACGAUCCUAUACAACCUACUACCUCA | 0.174 ± 0.025 | 0.0157 ± 0.0085
14 | GGAGAGGAAACUAUACAACCUACUACGUCA | 0.034 ± 0.011 | 0.00364 ± 0.0025
15 | GGAGACCAUACUAUACAACCUUCUACCUCA | 0.00761 ± 0.0026 | 0.00625 ± 0.0028
16 | GGAGAGGAUACUAUACAACCUACUACUCA | 0.109 ± 0.017 | 0.00563 ± 0.0029
17 | GGAGAGGAACUAUACAACCUACUACCUCA | 0.167 ± 0.013 | 0.00746 ± 0.0049
18 | GGAGACCUAUCUAGUACAACCUACUACCUCA | 0.0316 ± 0.0066 | 0.00434 ± 0.0035
19 | GGAGAGCAUACUAUACAACCUACUACGUCA | 0.112 ± 0.017 | 0.00351 ± 0.0025
20 | GGAGUGGCUACUAUACAACCUACUACCUCA | 0.19 ± 0.012 | 0.0198 ± 0.0079
21 | GGAGAGCAUACUUUACAACCUACUACCUCA | 0.138 ± 0.01 | 0.0083 ± 0.0045
22 | GGAGACCUAUGAUAACAACCUACUACCUACA | 0.0036 ± 0.0024 | < 0.0001
23 | GGAGUGGAUACUAUACUACCUACUACCUGA | 0.104 ± 0.013 | 0.00352 ± 0.0018
24 | GGAGUGGAUACUAAUCAACCUACUACCUCA | 0.144 ± 0.01 | 0.00495 ± 0.0038
25 | GGAGACGAUACAUAUACAACCUACUACCUCA | 0.111 ± 0.013 | 0.00804 ± 0.0033
26 | GGAGACGAUACUAUACAACCUACUAACUCA | 0.0612 ± 0.016 | 0.00467 ± 0.0021
27 | GGAGACGAUACUAUACUACGUACUACCUCA | 0.0345 ± 0.004 | 0.00413 ± 0.0027
28 | GGAGACCUAUGUAUUCAACCUACUACCACA | 0.0995 ± 0.016 | < 0.0001
29 | GGAGACGACUACUAUACAACCUACUACCUCA | 0.204 ± 0.017 | 0.01 ± 0.0046
30 | GGAGACGAUACUAUACAACCUACUACCUCA [g2:g24:cont:t1A] | 0.21 ± 0.018 | 0.0773 ± 0.024
